Measurements from the supplement of paper PMC3414501.
Counter-ions that a name gives are not always drawn. A number with no mark means an inactive call.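 The calls were made as follows: active = HIS4 sensitivity z-score above 5 vs DMSO controls; inactive = score 5 or below.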

System: S. cerevisiae NKY1551 his4x/his4B, sporulating
Assay: HIS4 meiotic recombination assay sensitivity score (z-score vs DMSO controls); higher = stronger inhibition of sporulation/recombination, active = hit call of the paper
Settings: stock concentration (mM, diluted 1:100): 7.6
Description: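 NIH Clinical Collection compounds were added 1:100 from stock (about 100 µM final) to S. cerevisiae. Growth: average doubling time (AvgG) over 24 h of BY4741 (wild-type) or AD1-9 (drug-efflux-pump deficient) in rich media. HIS4: the his4x/his4B heteroallelic recombination reporter strain (SK1) was sporulated 5 h with compound at 30°C, then colony density was read on -his plates after 48 h. Sensitivity score = (compound − mean of 8 DMSO controls)/SD of DMSO controls. Hit cutoffs are >2 for growth and >5 for sporulation.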

`CN1CC[C@]23CCCC[C@H]2[C@H]1Cc1ccc(O)cc13` [Levorphanol tartrate] was tested, and the “HIS4 meiotic recombination assay sensitivity score” value was -1.13.

Same assay, conditions: stock concentration (mM, diluted 1:100): 7.7

`CCC(COC(=O)c1cc(OC)c(OC)c(OC)c1)(c1ccccc1)N(C)C` (stereo not drawn) [Trimebutine maleate] was tested, and the “HIS4 meiotic recombination assay sensitivity score” value was -1.28.

Same assay, conditions: stock concentration (mM, diluted 1:100): 8.6

In the case of `CCOC(=O)C1(c2ccccc2)CCN(CCC(C#N)(c2ccccc2)c2ccccc2)CC1` [Diphenoxylate], the “HIS4 meiotic recombination assay sensitivity score” value is reported as 0.41.

Same assay, conditions: stock concentration (mM, diluted 1:100): 8.7

Point of comparison: `CC(=O)O[C@H]1C[C@@H]2CC[C@@H]3[C@H](CC[C@@]4(C)[C@H]3C[C@H]([N+]3(C)CCCCC3)[C@@H]4OC(C)=O)[C@@]2(C)C[C@@H]1[N+]1(C)CCCCC1` [Pancuronium], “HIS4 meiotic recombination assay sensitivity score” value -0.44. Against it:
- CC(NC(C)(C)C)C(=O)c1cccc(Cl)c1 (stereo not drawn) [Bupropion hydrochloride] — higher, 1.07

Same assay, conditions: stock concentration (mM, diluted 1:100): 8.9

`COc1ccc(C(CN(C)C)C2(O)CCCCC2)cc1` (stereo not drawn) [Venlafaxine hydrochloride] was tested, and the “HIS4 meiotic recombination assay sensitivity score” value was 1.

Same assay, conditions: stock concentration (mM, diluted 1:100): 9.7

With `CN1CCC(c2ccc(F)cc2)C(COc2ccc3c(c2)OCO3)C1` (stereo not drawn) [Methyl paroxetine] the “HIS4 meiotic recombination assay sensitivity score” value was 10.7 (active).

Same assay, conditions: stock concentration (mM, diluted 1:100): 10

Point of comparison: `O=C(O)C(Cl)Cl` [Dichloroacetic acid], “HIS4 meiotic recombination assay sensitivity score” value -0.62. Against it:
- O=c1c2ccccc2[se]n1-c1ccccc1 [Ebselen] — higher, -0.37
- c1ccc2c3c([nH]c2c1)CNCC3 [Tryptoline] — lower, -3.38
- CNCC(O)c1ccc(O)cc1 (stereo not drawn) [Synephrine] — lower, -1.28
- Cc1nnc2n1-c1ccc(Cl)cc1C(c1ccccc1)=NC2 [Alprazolam] — higher, 1.57
- Oc1ccc2c3c1O[C@H]1c4[nH]c5ccccc5c4C[C@@]4(O)[C@@H](C2)N(CC2CC2)CC[C@]314 [Naltrindole] — higher, -0.51
- c1ccc(Cn2ccnc2)cc1 [1-Benzylimidazole] — higher, -0.23
- CN1C(=O)CN=C(c2ccccc2)c2cc([N+](=O)[O-])ccc21 [Nimetazepam] — higher, -0.26
- Oc1cc2c(cc1O)[C@H]1c3ccccc3CN[C@@H]1CC2 — higher, 2.29
- NCCc1ccccn1 [2-(2-aminoethyl)pyridine] — higher, -0.1
- COc1cccc(C2(O)CCCCC2CN(C)C)c1 (stereo not drawn) [Tramadol] — lower, -2.65
- C#CCN(C)[C@H](C)Cc1ccccc1 [Selegiline] — higher, 0.06
- COC(=O)N1CCN(C(=O)Cc2ccc(Cl)c(Cl)c2)C(CN2CCCC2)C1 (stereo not drawn) — lower, -0.89
- NC(=O)C[S+]([O-])C(c1ccccc1)c1ccccc1 (stereo not drawn) [Modafinil] — higher, -0.33
- CCN(C(C)=O)c1cccc(-c2ccnc3c(C#N)cnn23)c1 [Zaleplon] — higher, -0.58
- CCCCC/C=C\C/C=C\C/C=C\C/C=C\CCCC(=O)Nc1ccc(O)cc1 — lower, -0.8
- CCN(CC)CCOC(=O)C(O)(c1ccccc1)c1ccccc1 [Benactyzine hydrochloride] — higher, -0.53
- COc1ccc2[nH]cc(CCN)c2c1 [5-Methoxytryptamine] — lower, -1.35
- O=C1CN=C(c2ccccc2)c2cc([N+](=O)[O-])ccc2N1 [Nitrazepam] — higher, -0.13
- CC[C@]1(O)CC[C@H]2[C@@H]3CCC4=CCCC[C@@H]4[C@H]3CC[C@@]21C [Ethylestrenol] — higher, 1.02

Same assay, conditions: stock concentration (mM, diluted 1:100): 10.1

Point of comparison: `CC[C@@H](C(N)=O)N1CCCC1=O` [Levetiracetam], “HIS4 meiotic recombination assay sensitivity score” value -0.77. Against it:
- NC(=O)OCCCc1ccccc1 [Phenprobamate] — higher, 0.5
- C=C(C)CN1CC[C@]23c4c5ccc(O)c4O[C@H]2c2[nH]c4ccccc4c2C[C@@]3(O)C1C5 — higher, 3.9
- C[C@]12CCC(=O)C[C@@H]1CC[C@@H]1[C@@H]2CC[C@@]2(C)[C@H]1CC[C@]2(C)O [Mestanolone] — higher, -0.62
- CC(NC(C)(C)C)C(=O)c1cccc(Cl)c1 (stereo not drawn) [Amfebutamone hydrochloride] — higher, -0.33

Same assay, conditions: stock concentration (mM, diluted 1:100): 11.3

In the case of `CC(C)CC(N(C)C)C1(c2ccc(Cl)cc2)CCC1` (stereo not drawn) [Sibutramine], the “HIS4 meiotic recombination assay sensitivity score” value is reported as 1.61.
